Smad3 FoxH1 inh = inhibitors of human Smad3 transcription factor binding; TR-FRET Smad3/Dy647-FoxH1 peptide binding, europium anti-His; inhibition, % at 25 µM; 0.29% of 88,000 active; AID 630;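 active = compounds that reduce the energy-transfer binding signal between the protein and its labelled peptide by more than half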;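 also: 0% = Smad3 plus labelled peptide maximal FRET and 100% = peptide-only background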
Calb biofilm kill = kills Candida albicans biofilms | C. albicans biofilm + clotrimazole, Alamar Blue | inhibition, % at 6 µM | 0.14% of 85,000 active;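 active = inhibition above 20%; inactive = inhibition below 20%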;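 also: preformed 24 hr biofilms exposed to compound for 48 hr; 0% = biofilm without compound and 100% = blank killed by clotrimazole plus chlorhexidine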
FAK inh = inhibitors of human focal adhesion kinase; Q05397; biochemical FAK kinase activity assay; 0.84% of 97,000 active; AID 727; inhibition, %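 (tested at 7 µM)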; in the data active = inhibition above about 19%;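 also: 0% = DMSO and 100% = reference compound high control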
Target sequence (Q05397 whole entry, looked up): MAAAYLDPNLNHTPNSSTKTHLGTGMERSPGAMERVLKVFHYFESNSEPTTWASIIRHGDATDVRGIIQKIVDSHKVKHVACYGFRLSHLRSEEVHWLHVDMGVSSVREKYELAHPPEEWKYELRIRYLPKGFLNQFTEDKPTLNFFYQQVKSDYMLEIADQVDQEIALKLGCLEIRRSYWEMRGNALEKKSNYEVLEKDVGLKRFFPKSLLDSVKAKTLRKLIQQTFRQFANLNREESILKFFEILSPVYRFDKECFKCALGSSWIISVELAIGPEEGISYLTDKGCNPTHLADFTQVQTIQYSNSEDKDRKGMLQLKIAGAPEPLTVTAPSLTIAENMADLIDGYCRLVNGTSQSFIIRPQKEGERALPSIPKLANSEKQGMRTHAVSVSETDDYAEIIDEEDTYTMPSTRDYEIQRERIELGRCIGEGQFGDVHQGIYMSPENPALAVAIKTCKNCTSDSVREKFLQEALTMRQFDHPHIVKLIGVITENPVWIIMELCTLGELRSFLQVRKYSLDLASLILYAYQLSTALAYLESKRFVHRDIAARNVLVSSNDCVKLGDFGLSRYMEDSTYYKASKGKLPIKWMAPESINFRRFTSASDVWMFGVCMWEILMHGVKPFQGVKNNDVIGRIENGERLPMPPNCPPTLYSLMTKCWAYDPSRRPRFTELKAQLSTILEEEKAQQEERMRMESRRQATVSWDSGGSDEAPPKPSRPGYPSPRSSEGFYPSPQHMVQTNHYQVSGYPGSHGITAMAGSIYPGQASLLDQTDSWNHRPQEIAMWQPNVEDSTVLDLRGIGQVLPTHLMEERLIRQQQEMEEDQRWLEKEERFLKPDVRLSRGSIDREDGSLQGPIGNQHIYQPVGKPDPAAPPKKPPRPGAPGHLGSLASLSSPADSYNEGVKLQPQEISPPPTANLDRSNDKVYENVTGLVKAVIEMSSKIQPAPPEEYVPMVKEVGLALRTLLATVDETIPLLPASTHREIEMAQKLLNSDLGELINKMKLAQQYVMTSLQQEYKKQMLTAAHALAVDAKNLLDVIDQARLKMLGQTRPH
ERa coact inh = blocks coactivator binding to human estrogen receptor alpha; P03372; TR-FRET ER-alpha LBD / SRC-1 peptide, estradiol-bound; inhibition, % at 25.6 µM; 1.7% of 86,000 active; AID 629; in the data active = inhibition above about 50%;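 also: 0% = receptor plus peptide control and 100% = peptide only without receptor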
ERb SRC1 inh = ER-beta (human) coactivator binding inhibition; 1.3% of 86,000 active; TR-FRET ER-beta LBD / SRC1-Cy5 peptide binding; receptor agonist-loaded with 1 µM estradiol; inhibition, % at 25.6 µM; AID 633; Q92731;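 active = compounds whose percent inhibition of the receptor-coactivator binding signal exceeds about 50% in the single-dose screen, limit read from the data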;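 also: 0% = receptor plus peptide wells without compound and 100% = peptide-only wells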
ERa coact pot = ER-alpha (human) coactivator binding potentiation. TR-FRET ERalpha-LBD/SRC-Cy5 coactivator binding, 2 h; 100 = basal binding, no effect. P03372. 1.3% of 86,000 active. coactivator binding (% of control), % at 25.6 µM; in the data active = activity above about 200%;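 also: binding measured in presence of low estradiol as agonist stimulus; 0% = peptide alone without receptor and 100% = receptor with peptide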
* hit, by the source's call; nt = not tested or not shown; [ ] = another dose, or the depositor's remark. Rows were chosen to be rich in hits. Some 3.3% of all compounds tested hit in one or more screens of this group.

SMILES | Smad3 FoxH1 inh | Calb biofilm kill | FAK inh | ERa coact inh | ERb SRC1 inh | ERa coact pot
CCCc1cc(N2CCN(c3ccccn3)CC2)n2nc(C)c(-c3ccccc3)c2n1 | 13 | 5 | -1 | 5 | 25 | 242*[fluorescence artefact?]
COc1ccc(OC)c(N(CC(=O)N2CCc3ccccc3C2)S(C)(=O)=O)c1 | -4 | 8 | 0 | -3 | -5 | 99
COc1ccc(C(C(=O)NC2CCCC2)N(C(=O)c2ccco2)c2ccc3c(c2)OCO3)cc1OC (centres undefined) | -5 | 2 | 3 | -27 | 57* | 85
C/C(N[O-])=C(\C)[N+]([O-])=[Cu].C/C(N[O-])=C(\C)[N+]([O-])=[Cu].CC(=N\[O-])/C(C)=N/[O-].CC(=N\[O-])/C(C)=N/[O-] | 49 | nt | nt | nt | nt | nt
N#CCC(=N)N1CCN(c2ccccc2Cl)CC1 | nt | nt | 3 | nt | nt | nt
CC(C)OC(=O)C1C(=O)CC(C)(O)C(C(=O)OC(C)C)C1c1cccc(O)c1 (centres undefined) | 11 | 4 | 4 | 0 | 1 | 124
OCCNc1ncnc2c1ncn2[C@H]1O[C@@H](CO)[C@H](O)[C@H]1O | 25 | nt | nt | nt | nt | nt
CCOC(=O)c1cnn(-c2cc(C)c3cc(C)cc(C)c3n2)c1N | -2 | -1 | nt | 2 | -6 | 109
Cc1cccc2cc(C#N)c(SCC(=O)Nc3ccccc3N3CCOCC3)nc12 | 7 | 8 | -7 | 20 | 13 | 295*[fluorescence artefact?]
CCOC(=O)C(C)n1cnc2c(nnn2-c2cccc(Cl)c2)c1=O (centres undefined) | 6 | 0 | 1 | 6 | 13 | 96
Cc1cc(=O)oc2cc(OCC3CC(c4ccc(N(C)C)cc4)=NO3)ccc12 (centres undefined) | -37 | -4 | 9 | 51*[fluorescence artefact?] | 27 | 153
O=C1CCC(=O)N1c1ccccc1-c1ccccc1 | 0 | 2 | -1 | -4 | 0 | 117
CCOC(=S)SCC(=O)O | -5 | nt | nt | nt | nt | nt
Cc1cc(SCC(=O)c2ccc3c(c2)OCO3)nc2ccccc12 | 4 | 2 | 1 | 16 | 4 | 441*[fluorescence artefact?]
Cc1cc(-c2ccc(N3C(=O)CCC3=O)c(C)c2)ccc1N1C(=O)CCC1=O | 1 | 7 | -10 | -7 | 63* | 106
CC(=O)NCCOC(=O)Nc1ccncc1 | 1 | 7 | -1 | 55* | 2 | 78
Cc1noc(C)c1COc1ccc(C(=O)OCC(=O)Nc2ccc3c(c2)OCO3)cc1 | 5 | 4 | -2 | -7 | -7 | 110
C/C(N)=C(/C#N)C(=O)CSc1nnc(Nc2cccc(C)c2C)s1 | 7 | 12 | 4 | 52*[fluorescence artefact?] | 65* | 47
NS(=O)(=O)c1cc(C(=O)O)c(O)c2ccccc12 | 17 | nt | nt | nt | nt | nt
COc1ccc2cc(C#N)c(SCC(=O)N3CCCC3)nc2c1 | 5 | 5 | -1 | -14 | -6 | 95
CN(C)S(=O)(=O)c1cccc(CSc2cccc[n+]2[O-])c1 | 0 | -4 | -1 | -7 | 10 | 128
Cc1cc(C(C)(C)C)c(OCCCN2CCOCC2)c(C(C)(C)C)c1 | -3 | nt | nt | nt | nt | nt
CCOC(=O)CNC(=O)CSc1ncnc2c1cnn2-c1ccc(Cl)cc1 | -43 | 6 | 0 | -17 | -8 | 206*
O=C(CSc1ncnc2c1oc1ccccc12)Nc1cccc(F)c1 | 9 | 13 | -134 | 42 | 50*[fluorescence artefact?] | 370*[fluorescence artefact?]
Cc1ccc(NCc2ccccc2O)cc1 | 10 | 5 | -1 | 3 | -5 | 100
SMILES | Smad3 FoxH1 inh | Calb biofilm kill | FAK inh | ERa coact inh | ERb SRC1 inh | ERa coact pot
Cc1ccc(-n2c(SCn3nnc4ccccc4c3=O)nnc2-c2cccnc2)c(C)c1 | 16 | 1 | nt | 87*[fluorescence artefact?] | 48 | 36
CCOC(=O)COc1c(OC)cc(Cl)cc1C1NC(=O)NC(C)=C1C(C)=O (centres undefined) | -4 | -3 | 1 | 57*[fluorescence artefact?] | 60*[fluorescence artefact?] | 88
CCC1(C)Cc2c(sc3nnn(Cc4ccccc4Cl)c(=O)c23)CO1 (centres undefined) | nt | nt | 3 | nt | nt | nt
COc1ccc2nc(NC(=O)C3CCCN(S(=O)(=O)c4c(C)noc4C)C3)sc2c1 (centres undefined) | -3 | 5 | nt | -1 | 83*[fluorescence artefact?] | 129
COC(=O)Nc1ccc(C)c2nsnc12 | -10 | 7 | 2 | -1 | -2 | 125
C[C@]12CC[C@@H]3c4ccc(OC(=O)c5ccccc5)cc4CC[C@H]3[C@@H]1CC[C@@H]2O | 0 | 15 | nt | -7 | -1 | 298*
COc1ccc(N2CSC3=C(C#N)C(c4cccs4)CC(=O)N3C2)cc1 (centres undefined) | 10 | -11 | -3 | 54*[fluorescence artefact?] | 41 | 69
O=C(Nc1ccccc1)c1sc2cc(C(F)(F)F)cnc2c1-c1cccs1 | 8 | 1 | -4 | 19 | 17 | 210*[fluorescence artefact?]
C[N+](C)(N)Cc1csc(-c2ccc(Cl)cc2)n1 | 8 | nt | nt | nt | nt | nt
Nc1ncnc2nc(-c3ccc(C[P+](c4ccccc4)(c4ccccc4)c4ccccc4)cc3)[nH]c12 | 6 | nt | nt | nt | nt | nt
COCC(C)n1c(C)cc(C(=O)COC(=O)c2c(NC(C)=O)sc(C)c2C)c1C (centres undefined) | -24 | 9 | nt | 23 | 31 | 542*[fluorescence artefact?]
Cc1ccc2c(c1)[nH]c1c(=O)n(CCC3=CCCCC3)cnc12 | nt | nt | 17 | nt | nt | nt
COc1ccc(S(=O)(=O)NC2CCCC2)c(Cl)c1Cl | 0 | 5 | 2 | 3 | -1 | 105
CC1=C(C(=O)c2ccccc2)C(c2cn(-c3ccccc3)nc2-c2ccc(Cl)cc2)NC(=S)N1 (centres undefined) | -9 | 4 | -10 | -12 | -3 | 282*[fluorescence artefact?]
C[C@H]1[C@H](C)CC[C@@]2(C(=O)O)CC[C@@]3(C)C(=CC[C@H]4[C@]5(C)C[C@H](O)[C@@H](O)[C@@](C)(CO)[C@H]5[C@H](O)C[C@@]43C)[C@H]12 | 86* | nt | nt | nt | nt | nt
C=CCn1c(=O)[nH]c2cc(C(=O)N3CCN(c4ccc(C(C)=O)cc4)CC3)ccc2c1=O | -7 | 4 | 14 | 68* | 36 | 106
CCCCc1c(C)nn(-c2nnc3c4ccccc4n(CC)c3n2)c1C | 7 | 11 | 0 | 52*[fluorescence artefact?] | 31 | 141
CN1CC[C@@H](CN2c3ccccc3Sc3ccccc32)C1 | 7 | nt | nt | nt | nt | nt
CC1(C)CC(=O)c2cnc(NCC3CCCO3)nc2C1 (centres undefined) | -2 | 8 | 4 | 55* | 24 | 106
CSC1(SC2=NCCN2)SC2(NCCN2)S1 | 81* | nt | nt | nt | nt | nt
Cc1ccc(-c2cc(C(=O)NCc3ccco3)no2)cc1 | 3 | 9 | 3 | -9 | -21 | 112
Oc1ccccc1C(Sc1nc2ccccc2s1)Sc1nc2ccccc2s1 | 78* | nt | nt | nt | nt | nt
CN1CC2(C)CN(C(c3ccccc3)c3ccccc3)CC(C)(C1)C2O (centres undefined) | -2 | 9 | nt | 44 | 57* | 84
CC(C)(C)NS(=O)(=O)c1cccc(S(=O)(=O)c2cccc(S(=O)(=O)NC(C)(C)C)c2)c1 | 2 | 3 | 0 | -6 | -9 | 102
CCOC(=O)N1CCc2c(sc3c2C(=O)NC(c2ccc(-c4ccc(Cl)cc4)o2)N3)C1 (centres undefined) | -7 | 4 | nt | 79* | 56*[fluorescence artefact?] | 16

Compound activity: PubChem, several laboratories
